We go through 108 sequences from PubChem BioAssay AID1508600 (Functional Genomics Laboratory (NCATS/FGL), 2020).

Hit rate of the full screen: of about 53,000 sequences, about 3,700 (7%) were called active. Only a selection was taken, and actives are over-represented in it overall. A number with no mark means an inactive call.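 The calls were made as follows: active = gene knockdowns whose robust z-score for IL-1 alpha signal is at least 2 or at most -2, so actives lie on both sides; inactive = the rest.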

A short description of the test: Components of the Cytosolic LPS Sensing Pathway: Gene Identification via Genome-wide siRNA Screen.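 Also: robust z of the log signal after scaling to non-targeting control siRNA wells of the plate.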 The note with it: RAW264.7 macrophages, IL-1a HTRF, actives lie on both sides, screened at 100 nM (by protocol), cells primed 5 h with Pam3CSK4 first. In short, it runs like this:
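RAW264.7 mouse macrophages reverse-transfected with single siRNAs (100 nM final) for 48h, primed with Pam3CSK4 for 5 hours, then transfected with LipidA for 24 hour. Supernatant IL-1a read by HTRF; values normalized to negative-control median, log-transformed robust z-scores.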
As to GGCCCAAACACGUGUAAAATT against Kdm5b, the z-score was 0.322.

Turning to GCUACUGCACAAAGUUACGTT against Ankrd36, the z-score was -0.0351.

With GGAUUUUGACAGUCUGUGUTT against Endou, the z-score is -0.438.

For GCAAGAAGCCUGCCAAUAUTT against Etd, the z-score was 2.05 (active).

As for GCAUCACUGGAUUGUGGAUTT against Tm9sf2, the z-score was 0.188.

CCUUCUCUGCCUCGAUGAUTT against Cox14: the z-score was -1.23.

On to CGUAAUCUUCAUCUUAGUATT against Olfr613, for which the z-score was 0.601.

For GGUCAAACUUCAAUAGACATT against Zkscan6, the z-score was 2.01 (active).

In the case of CCAAAGAGAUAUCCCUCCCTT against Olfr1350, the z-score is -0.283.

As for CGUGAGAUCAUUGAUGUGGTT against Ankrd2, the z-score is -1.16.

On to GCACCGUGUCGUUGACUUGTT against Trim56, for which the z-score was 0.566.

GGCUUACUUGAAGCAUUUATT against Plcb4: the z-score was 2.13 (active).

On to GCAGGAUUCAAAGAUCUAATT against Kbtbd8, for which the z-score is -0.587.

For the sequence GGAUCUGUACAAGACUUAUTT against Olfr800, the z-score was -0.011.

Regarding GGGUUGAUUGACGAAGCCATT against Fga, the z-score is -1.75.

As to GGCAGUAAAUAGUAAGAAATT against Ccr9, the z-score is -0.716.

Consider UCGGCCAUGUAGUAUGGGATT against Xlr3a, for which the z-score was 0.42.

Regarding UCUUUGGCAACACUACCAUTT against Olfr1386, the z-score was 0.366.

For GGAAAUGCAGUUGUGAAUGTT against Rab4a, the z-score was -2.03 (active).

As to GGAAAGUUCUAAUGUUCAUTT against Sumo1, the z-score is 1.55.

On to GGGCACCUAGUUUCCAUGATT against Cox7b, for which the z-score is -0.385.

With “GGUGGAAGCACAGAGUUGCTT against Prdm15”, the z-score was 2.14 (active).

Turning to GGUGAUUUGAACUGUGAAATT against Tmem126a, the z-score was -0.963.

Turning to GGUUACUCCUUUUUAUGUATT against Bex1, the z-score is -1.1.

GGUGGAAGCAAUUUUAAAUTT against Trpc7: the z-score is 0.384.

Consider GGUGCUAAAUAAGACAAUGTT against Psma4, for which the z-score was -1.76.

On to GGUUUUAUUAACUCUGUGATT against Olfr1013, for which the z-score was 0.453.

On to GGUCACAAUGGUUUAAGGATT against Tacr1, for which the z-score was -0.943.

For GGCCAAACUAAUGUUUUUCTT against Prox2, the z-score was -0.594.

Turning to GGUUGAUCUAAUGAUUGUGTT against Ccdc34, the z-score was 2.5 (active).

With CGAUUACUGAACACUAUAUTT against Metap1, the z-score was 1.94.

In the case of CCAGUGAUAACUCUCUUGUTT against A830039N20Rik, the z-score is 1.23.

In the case of GGCUGUCUUCAUCUUAGAUTT against Copz2, the z-score is -2.61 (active).

Consider GCCAGUUGGUUACUAUGGATT against Tax1bp3, for which the z-score is -0.412.

Consider GGUAGUGGCUUGAACAGGUTT against Vmn1r201, for which the z-score was 0.115.

As to CCUUCAUUCUCAUUGGCAUTT against Olfr591, the z-score was -0.163.

Consider GCAAAUCCCAUGAACAGCUTT against Nvl, for which the z-score was -2.55 (active).

As for GGCAUCCAGACAAGUGAUGTT against Zer1, the z-score was 0.699.

With GGCGAAGAUUGAAAAAUGCTT against Ube3c, the z-score is -0.407.

For GCACCAAACCAAUAUUAGUTT against Epb41l3, the z-score was 1.13.

For the sequence GGGAAGAAAUAUGUUAGAUTT against Pip4p2, the z-score was 0.92.

For GAUAUGUGCACAAUUCUGCTT against Vmn1r201, the z-score is -2.3 (active).

As for GGCAACCAUUAAAUGUUUATT against Trim59, the z-score is -0.54.

GGAGAAUAAAACUUCCAGATT against Urod: the z-score is -0.436.

For the sequence GCACCAAUCAAUGAGGAGATT against Was, the z-score was -0.785.

As to GCUGCUUGCUGACCUCCUATT against Olfr522, the z-score was 0.358.

Take GGUGGAUAGAGCAAUUGAATT against Jph1: the z-score is 1.5.

Regarding GGGACAAUAAAACCAACACTT against Ulk4, the z-score is -1.04.

For the sequence CGGCAUGUCCUUCAUCGCUTT against Proser2, the z-score is -2.89 (active).

For the sequence CGGGAUAGCUGUCCUGUUATT against Mrps14, the z-score was 0.127.

Take GGCAGGAAAACUGCCAAUGTT against Gm6034: the z-score was 1.36.

As to CCAAAUCCGGGAAAAAGAGTT against Armcx5, the z-score was -0.459.

In the case of GGCUAUCUUUUCAGCUUUATT against Sox30, the z-score is 0.212.

Regarding GGAUGAGUAUGAGAGGAAUTT against Dcp1a, the z-score was 2.51 (active).

As for GGAGGGUAUUAGUGCACUGTT against Ptpn1, the z-score was -0.111.

As for GCAAAUGUUGCCCAUCGUGTT against Ppp2r1b, the z-score is 0.44.

In the case of GGAGCUGGAGACUAAAGCUTT against Slc29a2, the z-score was -0.478.

Consider GGACAUGUUUGUGUUAAAGTT against Ctnna1, for which the z-score was 0.187.

For the sequence GGACCAUCAGAGGAGAACUTT against Cuedc2, the z-score is -2.09 (active).

With GCAUAUGCUUUUACAACACTT against Zfp280c, the z-score was 0.252.

For GGUAACCAAAACAAUUCUGTT against Cog8, the z-score was -0.00241.

Regarding GUAUUGUCAUCAUCAUUUCTT against Olfr910, the z-score is 0.115.

For GGAAGUCCUAUGAUUAAACTT against Zfand1, the z-score was -0.633.

As for GGAAGACUGGUACACAUAATT against Tmem43, the z-score is -2.32 (active).

On to GGGUUACCUCCUGACUGUUTT against Olfr930, for which the z-score was -1.9.

Regarding GGAGUUGGAGAAUGACACGTT against Ift88, the z-score is 1.14.

As for GGACCAGAGGAGAUUUCAATT against Ern2, the z-score is 1.56.

Take CCUAAGCUUAUCUCAUAUUTT against 4930449I24Rik: the z-score was -0.572.

Turning to GGCAAACAUGAAUCUUACCTT against Cyth4, the z-score was -0.375.

Turning to GCUUAUGUCGAAUGAUAGCTT against Id2, the z-score is -4.22 (active).

For the sequence GGAACUGACUGCCUAUUCCTT against Gnb3, the z-score is 1.08.

On to GGACAAUUCCAUGCUUCCCTT against Il24, for which the z-score is -0.00641.

Regarding GAAUGUCUGAGCAAGGAGGTT against Arpp21, the z-score was 0.227.

Take GGCGUGUCUUGAUAGAAAUTT against Tesmin: the z-score is 0.652.

As for GGUGUUUUUGUCCAGGUCATT against Kcnk3, the z-score was -0.618.

On to “GGAGCCUGUCUUUUAUUGATT against Olfr938”, for which the z-score was 0.0765.

As for GGCAGUACUGUCCAGAUGATT against Gsdma2, the z-score was -2.12 (active).

As for CGAAAAUACGUCAAAGCUCTT against Abca8b, the z-score was -0.656.

Turning to CCUACUAACAACAAGAGCATT against Pcdhga5, the z-score is 0.021.

As to GGAGGAAGCUGAACUCUGGTT against Ehmt2, the z-score is -0.655.

In the case of GGGAUGUCUUCCUAUACAGTT against Cope, the z-score was -2.78 (active).

As to GGAUUUGUUCAAAUAACAGTT against Lsm14a, the z-score is -0.664.

Turning to GGAAUCAUCUUCAUUGACCTT against Agpat1, the z-score was 0.0827.

On to GCGCAGGUUCAAUGUGGAUTT against Prodh, for which the z-score is 1.72.

Regarding GGAAUUCACAUUUGACUGUTT against Irx3os, the z-score is 0.31.

Turning to GGCUAAAACACUUAUCAAUTT against Poteg, the z-score was -2.32 (active).

For GGCUCCAACAUAGAAAUGATT against Tpbpa, the z-score was 0.38.

Regarding GAAAAGAGGAUUCCUUGCATT against Olfr1128, the z-score is 0.726.

With CCUUGGACUAUGGCAAAAATT against Neurod6, the z-score was 0.418.

With GGCUCUAAAACUGUCAGACTT against Scp2d1, the z-score was 2.25 (active).

Consider GGAGGUGUUAGAUUUUGACTT against Asrgl1, for which the z-score is -0.295.

With CCUUCUGUAGUUGGAAUCATT against Them5, the z-score is 1.41.

Take GGAUCCGUGAAUGUAGUCATT against Rapgef4: the z-score is -0.793.

For the sequence CCUUUGACGGCCAUGAGUATT against Muc6, the z-score was -1.39.

As to GGAUUUUGUGAAUAAAUGCTT against Map2k1, the z-score is 1.31.

Take GCAGAAAUGUCCAUCCAAATT against Sprr2k: the z-score was 2.36 (active).

For the sequence GGAGUGCAGUCACUAUUUGTT against Il2rg, the z-score was -0.0154.

As for “GGGUUUAUUUGGUCAAGAUTT against Mpc2”, the z-score was -0.349.

Regarding CCUAAAGACGUGCAAUAUGTT against Zfp287, the z-score was 0.526.

With GGAAUUCCACCUAAAAUUGTT against Ttn, the z-score was 1.32.

Consider GCGUGAACGUAUUUGUUACTT against Pcdhgc3, for which the z-score was 0.203.

On to GCCGUCACAAGAACUGAACTT against Apon, for which the z-score was -0.24.

For the sequence GCAAAACUGAACAAAGUACTT against Xirp2, the z-score is 0.658.

For CGCUUUAUUAGAUGGGCUATT against Dlx5, the z-score was -2.27 (active).

GGACAUGAAAGAAACGGUGTT against Bbc3: the z-score was -0.282.

As for GGCGAUAGUGUCUAAGAAATT against Cfap298, the z-score is -0.0112.

GCUAUGUCAUGGUUGGAACTT against Bag6: the z-score is 0.597.

As to GGUACUGUUGCGCUUUGCUTT against Ciao3, the z-score is 1.47.
